The text below walks through data of ChEMBL document CHEMBL4513216, “Probing the Open Global Health Chemical Diversity Library for Multistage-Active Starting Points for Next-Generation Antimalarials” (ACS Infect Dis, 2020).

Among all 68,000 compounds or so, about 2,700 (4%) showed an effect of 50% or more. For the sample, strong results were picked, then their nearest neighbours and some compounds at random.

The test system of the test is Plasmodium berghei. The test can be described thus: Screen against P. berghei liver stage (PbLuc), transformed with Luciferase, at 2uM. The format is functional, HepG2. The following applies: tested at 2 uM.
Take `CCc1nnc(CN2CCOC(Cn3cc(C)cn3)C2)o1` (stereo not drawn): the INHIBITION is given as -50.23%.

For the compound `CC1CCN(CCCNC(=O)C2CCCCC2)CC1`, the INHIBITION is 1.41%.

Turning to `CSCC[C@H](N)c1nnc(SCc2cc(C)ccc2C)o1`, the INHIBITION is reported as 17.15%.

Turning to `O=C(c1ccccc1-c1nc[nH]n1)N1CCOC(C(F)(F)F)C1` (stereo not drawn), the INHIBITION was -99.7%.

For `Cc1noc(C2CCCN(C(=O)CCNc3ncccn3)C2)n1` (stereo not drawn), the INHIBITION is on record as 31.78%.

Turning to `Cc1cnc2n(c1=O)CC(C(=O)NCc1ccccc1Cl)CS2` (stereo not drawn), the INHIBITION amounted to 39.58%.

`CC1=Nc2c(c(=O)[nH]n2C(C)C)C(c2cccs2)S1` (stereo not drawn): the INHIBITION worked out at 63.91%.

Regarding `Cc1cc(CN2CC[C@H]3C[C@H](c4nc(C5CC5)cs4)O[C@@H]3C2)no1`, the INHIBITION is given as 35.84%.

On to `Cc1ccccc1NC(=O)N1CCN(Cc2noc(C3CC3)n2)CC1`, for which the INHIBITION is 71.93%.

In the case of `COc1ccc(OC)c(CN2CCN(Cc3cscn3)CC2)c1`, the INHIBITION came to 1.3%.

Turning to `CCN(CC)S(=O)(=O)N1CC[C@H](c2ccccc2)[C@H]2NCCCC[C@H]21`, the INHIBITION stood at 39.99%.

For `CNC(=O)c1cc2c(nc1NC(C)C)CCNCC2`, the INHIBITION was -9.98%.

As for `CC(C)(C)CC(=O)N1CC[C@H]2CC(=O)N(CCc3c[nH]cn3)CC[C@H]2C1`, the INHIBITION came out at 17.31%.

For the compound `NCCn1nc(C2CCN(Cc3ccccc3)C2)c2nccnc21` (stereo not drawn), the INHIBITION stood at 8.26%.

For `N#Cc1cccc(CN2CC[C@@H]3CN(c4ncccn4)CCO[C@@H]3C2)c1`, the INHIBITION worked out at 14.94%.

With `COc1ccc(NC(=O)NCC(O)c2ccc(F)cc2F)c(OC)c1` (stereo not drawn), the INHIBITION was 47.72%.

As for `CC(C)C1CN(C(=O)Nc2cnn(CC(F)F)c2)CCO1` (stereo not drawn), the INHIBITION came to -5.66%.

In the case of `O=C1CC(c2ccc(C(=O)O)cc2)c2ncn(-c3cccc(Cl)c3)c2N1` (stereo not drawn), the INHIBITION was 53.61%.

Take `COCCN1CCC(CNC(=O)C2(c3cccc(Cl)c3)CC2)C1` (stereo not drawn): the INHIBITION was determined as 56.02%.

For the compound `O=C1CN(C(=O)CN(CC2CCC2)CC(F)(F)F)CCN1`, the INHIBITION is 19.92%.

For the compound `CCc1n[nH]c(C2CN(C(=O)c3ncoc3CC)CCO2)n1` (stereo not drawn), the INHIBITION is -15.34%.

With `Cc1ccccc1CN1CCC(NCC2CNc3ccnn3C2)CC1` (stereo not drawn), the INHIBITION came to -4.7%.

In the case of `COCCN1CCC2(CC1)CC(CC(N)=O)c1ccc(F)cc12` (stereo not drawn), the INHIBITION amounted to 53.06%.

Take `O=c1c(S(=O)(=O)N2CCCCC2)cccn1Cc1ccccc1Cl`: the INHIBITION is recorded as -10.16%.

Regarding `O=C(CCC1CCCC1)N1CCCC(c2ncc3c(n2)CCNC3)C1` (stereo not drawn), the INHIBITION stood at 24.89%.

Turning to `CC(C)(C)C(O)CCNC(=O)c1ccc(F)cc1Cl` (stereo not drawn), the INHIBITION came to -9.71%.

Regarding `CC(C)c1nnc(CN(C)Cc2ccccc2-c2ccccc2)o1`, the INHIBITION is 20.63%.

`COc1ccc2[nH]cc(CCNC(=O)C3CCCN(C(C)=O)C3)c2c1` (stereo not drawn): the INHIBITION was found to be 13.65%.

As for `COc1cccc(-c2n[nH]cc2CNC2CCN(C3CC3)CC2)c1`, the INHIBITION is -13.89%.

In the case of `CCN(Cc1ccc2c(c1)OCO2)C(=O)c1ccc(C)[nH]c1=O`, the INHIBITION stood at 0.26%.

Take `CC(C)n1nc(Cn2cccn2)c2c1CN(CC1CCOC1)C2` (stereo not drawn): the INHIBITION is listed as 20.2%.

Consider `O=C(NC1CC1)C1=CC2(CCN(CC3CC3)CC2)c2ccccc21`, for which the INHIBITION was determined as 11.73%.

With `O=C(Cc1ccsc1)NCCc1ccoc1`, the INHIBITION is recorded as 42.8%.

On to `O=C(NCCn1ccc(-c2ccncc2)n1)c1ccc2c(c1)OCO2`, for which the INHIBITION is recorded as 6.33%.

On to `CN(C)C(=O)C1CCC2(CCN(Cc3ccc4ccccc4n3)CC2)O1` (stereo not drawn), for which the INHIBITION is given as 23.26%.

On to `CCn1ccnc1CN(C)Cc1nc(Cc2ccccc2F)no1`, for which the INHIBITION turned out to be 36.34%.

In the case of `COc1cccc(CNC(=O)N2CCCC(Cn3cc(CN)nn3)C2)c1` (stereo not drawn), the INHIBITION came out at 76.82%.

With `CCOCCCNc1ncc(-c2cccc(F)c2)c(-c2nccn2C)n1`, the INHIBITION came out at 55.72%.

On to `CC(=O)c1cccc(NC(=O)CCn2nc(-c3cccs3)oc2=O)c1`, for which the INHIBITION is listed as 15.28%.

On to `CNC(=O)CN1CCOCC2(C1)CN(C(=O)CC(C)C)CCO2` (stereo not drawn), for which the INHIBITION was -1.18%.

For `O=C(Nc1ccc(-c2ccccc2)cc1)N1C[C@@H]2CNC[C@]2(C(=O)O)C1`, the INHIBITION is given as 51.42%.

For the compound `CC(C)(O)CCc1ccc(C(=O)NCC2CCCOC2)cc1` (stereo not drawn), the INHIBITION is 42.27%.

For the compound `COCCn1cc(C(=O)N2CCCC2c2cccc(C)c2)ccc1=O` (stereo not drawn), the INHIBITION is given as 9.5%.

With `O=C(CC1CCCC1)NCCS(=O)(=O)N1CCN(c2ccccn2)CC1`, the INHIBITION was determined as -40%.

With `O=C([C@H]1CC[C@@H]2[C@@H](CCN2Cc2nccs2)O1)N1CCOCC1`, the INHIBITION amounted to 77.07%.

Take `Cc1nnc(CN2CCCC2c2ccc(C(C)(C)C)cc2)o1` (stereo not drawn): the INHIBITION was 29.19%.

As for `Cc1ccc2oc(=O)n(CC(=O)N3CCC4(CC3)CN(C)C(=O)O4)c2c1`, the INHIBITION came out at -55.13%.

For the compound `Cc1nnc(NC(=O)CN2CCc3c(nc(C(C)C)n3C)C2)s1`, the INHIBITION was 22.63%.

As for `CC(C)c1nnc(CN(C)C(c2ccccc2)c2ccc(F)cc2)o1` (stereo not drawn), the INHIBITION was -7.07%.

For `CC(NCc1ccnc(OC2CCC2)c1)c1cnn(C)c1` (stereo not drawn), the INHIBITION is 18.98%.

Turning to `CC(C)[C@@H]1CN(C(=O)NCc2ccco2)C[C@H]1N(C)C`, the INHIBITION is recorded as 52.08%.

Take `Cc1nccn1-c1ccc(C(C)Nc2cnn(C)c(=O)c2Cl)cc1` (stereo not drawn): the INHIBITION was 39.58%.

For the compound `Cc1ccc(CN2C[C@H](N3CCOCC3)[C@@H]3OCCC[C@@H]32)o1`, the INHIBITION amounted to 63.23%.

With `Cc1ccc(S(=O)(=O)N2CCCCC(N3CCN(C)CC3)C2)cc1F` (stereo not drawn), the INHIBITION is on record as 50.3%.

`Cc1cn2c(n1)CCC(NC(=O)CCn1cncn1)C2` (stereo not drawn): the INHIBITION is 19.64%.

As to `N[C@H]1CN(C(=O)c2ccc3[nH]c(=O)c(=O)[nH]c3c2)C[C@@H]1c1ccccc1`, the INHIBITION worked out at -6.88%.

Regarding `CNc1cccc(C2CCCN(C(=O)c3cccnc3)C2)n1` (stereo not drawn), the INHIBITION worked out at -23.48%.

On to `CCCS(=O)(=O)N1CCC2(CC1)CN(CC1CCOC1)c1ccccc12` (stereo not drawn), for which the INHIBITION turned out to be 27.67%.

On to `NC(=O)CCn1cc(CNCCCc2csc(N)n2)c2ccccc21`, for which the INHIBITION turned out to be 37.15%.

Turning to `CC(C)C(=O)NCc1cc(Br)ccc1F`, the INHIBITION is listed as -64.91%.

Turning to `CC(C)n1cnc2c1C(C(=O)N1CCCC1)N(S(C)(=O)=O)CC2` (stereo not drawn), the INHIBITION turned out to be 29.19%.

In the case of `COC(=O)CN1CCC(C(=O)c2cc(F)ccc2F)CC1`, the INHIBITION was 35.23%.

For the compound `Cc1ccccc1[C@@H]1CN(CCOCCO)C[C@H]1C(=O)O`, the INHIBITION stood at 35.46%.

For `O=C(NCc1ccccn1)C1CN(c2nc3ccccc3s2)CCN1` (stereo not drawn), the INHIBITION is on record as 56.21%.

`Cn1ccc2c(ccn2CC(=O)Nc2ccc(Br)cc2)c1=O`: the INHIBITION is recorded as 0.5%.

On to `CCCNC(=O)N1CCc2ccc(S(=O)(=O)N3CCN(C)CC3)cc2C1`, for which the INHIBITION was 30.62%.

As to `COCC1CC2(CCN(Cc3ccccn3)CC2)CN1c1ncccn1` (stereo not drawn), the INHIBITION is listed as -23.78%.

With `C1CCC(c2nnc3sc(C4CCCO4)nn23)C1` (stereo not drawn), the INHIBITION is given as -11.31%.

In the case of `O=C(C1CN(c2ncc(F)cn2)CC12CCOCC2)N1CCOCC1` (stereo not drawn), the INHIBITION was -45.73%.

For the compound `Cc1noc(C)c1C(=O)N1CCCC1(C)C(=O)NC1CCCC1` (stereo not drawn), the INHIBITION is on record as 11.32%.

As for `O=c1[nH]c(NCCO)nc2c1C1(CCCCC1)Cc1ccccc1-2`, the INHIBITION worked out at 53.55%.

As to `CCC[C@H]1CN(Cc2cc(C#N)n(C)c2C)C[C@@H]1N(C)C`, the INHIBITION came out at 51.4%.

Regarding `CCCC(NC(=O)NCc1cccc(N(C)C)n1)c1ccccn1` (stereo not drawn), the INHIBITION is listed as -40.08%.
